KKLEB tox = CF airway cell cytotoxicity counter-screen. KKLEB CF airway cells viability, ATPlite luminescence, overnight; stronger effect = lower value; cells stimulated with P. aeruginosa culture filtrate. activity change (cytotoxicity), % at 5 µM. hit rate 0.36% among 360,000. AID 602141;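 active = corrected activity change at or below -50% at 5 µM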
CF NFkB inh = blocks PAF-induced NF-kB reporter in cystic fibrosis cells; hit rate 0.86% among 360,000; KKLEB NF-kB-GFP reporter, GFP fluorescence overnight; inhibition, % at 5 µM;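 active = at least 50% inhibition at 5 µM, scaled per plate between neutral and stimulator controls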;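 also: PAF is a Pseudomonas aeruginosa culture filtrate used as stimulus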
TWEAK-Fn14 inh = inhibitors of TWEAK-Fn14 interaction signaling; TWEAK-stimulated Fn14 reporter cells, luciferase luminescence, 8 h; inhibition, % at 10 µM; hit rate 2% among 360,000; AID 1159606; in the data active = inhibition above about 50%
HIF-2a inh = HIF-2a inhibition. 786-0 RCC cells HIF-2a reporter, luciferase luminescence, overnight. inhibition, % at 18.8 µM. hit rate 0.72% among 360,000;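 active = inhibition of the luminescence signal of 40% or more relative to plate controls, in a single-dose primary screen at 18.75 µM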
Peg3 prom inh = Peg3 promoter activity inhibition. HeLa PEG-Prom luciferase reporter, luminescence, overnight. inhibition, % at 20 µM. hit rate 1.7% among 360,000;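 active = inhibition of at least 50% at 20 µM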
TROY NFkB inh = TROY signaling inhibition; inhibition, % at 10 µM; AID 1347056; hit rate 0.98% among 360,000; Q293 LMP1-TROYcd NF-kB luciferase reporter, 4 h;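 active = compounds whose plate-normalised and pattern-corrected inhibition of the luciferase reporter signal at the single screening dose is 50% or more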
Large screens that a line does not name were inactive; ! = not active in a repeat. Most compounds without a hit are left out; they make up all but 4% or so of the library.

COc1ccc(CCNC(=O)c2ccccc2NC(=O)CN2CCN(c3ccccc3O)CC2)cc1	Peg3 prom inh 52.0
COc1ccccc1CNc1nc(NCc2cccc(OC)c2OC)c2sccc2n1	TWEAK-Fn14 inh 76, Peg3 prom inh 54, TROY NFkB inh 75
COC(=O)c1c(NC(=O)c2ccc(OC(C)C)cc2)sc2c1CC(C)(C)NC2(C)C	Peg3 prom inh 98.5
CN1OC[C@@H]2CN[C@H](c3cccc(N4CCOCC4)c3)C[C@@H]21	none
O=C(CC1CCCC1)NCCc1cn2ccccc2n1	none
COc1ccc(C[C@@H]2OC3(C=CC(=O)C=C3)O[C@H]2Cc2ccc(OC)cc2)cc1	KKLEB tox -78, CF NFkB inh 85, TWEAK-Fn14 inh 106, HIF-2a inh 87, Peg3 prom inh 103, TROY NFkB inh 85
CC(C)CC(COCc1cccc(Cl)c1)N1CCN(C(=O)c2ccc(C(F)(F)F)cc2)CCC1=O (centres undefined)	none
Cc1cc(C2CCCCC2)n(O)c(=O)c1	Peg3 prom inh 51
CC(C)Cc1ccc(-c2cc3nc(NCCc4ccc(S(N)(=O)=O)cc4)ccn3n2)cc1	TWEAK-Fn14 inh 54
Fc1ccc(-c2csc3ncnc(N4CCN(c5ccccc5)CC4)c23)cc1	none
CC(=O)Nc1nc(C)c(-c2csc(Nc3ccccn3)n2)s1	CF NFkB inh 56.1!
COc1cc(/C=C2\SC(N)=NC2=O)cc(Cl)c1O	none
O=C(Cc1cccs1)Nc1cccc(-c2nc3cc4ccccc4cc3[nH]2)c1	KKLEB tox -71, CF NFkB inh 81, TWEAK-Fn14 inh 74, TROY NFkB inh 57
COc1ccc2[nH]c(-c3ccc(C)cc3)cc(=O)c2c1	TWEAK-Fn14 inh 75
CC(=O)Nc1cccc(NC(=O)/C=C/c2ccc(S(=O)(=O)N3CCOCC3)cc2)c1	none
O=C(Nc1nnc(SCC(=O)N2CCCc3ccccc32)s1)c1ccc2ccccc2c1	KKLEB tox -50
COc1ccc(-c2nnc3ccc(SCC(=O)Nc4nc5ccc(C)cc5s4)nn23)cc1OC	TWEAK-Fn14 inh 98.4, TROY NFkB inh 87.4
Oc1c(N=Nc2ccccn2)ccc2ccccc12	TWEAK-Fn14 inh 80
COc1cccc(CC(=O)n2nc(N)c3cc4ccc(OC)cc4nc32)c1	none
COc1cc2c3nnc(-c4ccc(F)cc4)c-3cn(Cc3ccccc3F)c2cc1OC	Peg3 prom inh 110
O=C(C[C@@H]1C/C=C/CC[C@H](Cc2ccc(F)cc2)C(=O)O[C@H](c2ccccc2)CNC1=O)NCCO	none
Cc1ccc(-c2nnn(CC(=O)N(CCO)C(C(=O)NC3CCCCC3)c3ccncc3)n2)o1 (centres undefined)	none
N/C(=N\OC(=O)COc1ccc(Cl)cc1Cl)c1ccccn1	TWEAK-Fn14 inh 55.7
CC(=O)Nc1ccc(S(=O)(=O)N2CCN(c3nc(NC4CCCC4)c4ccccc4n3)CC2)cc1	Peg3 prom inh 85
Cc1nc(-c2ccc(C(=O)Nc3cccc(Br)c3)cc2)cs1	TWEAK-Fn14 inh 66.0
N#CCOc1ccccc1P(=O)(c1ccccc1)c1ccccc1	none
Cc1ccc(C(=O)NCc2ccc3c(c2)OCO3)c(Cl)c1	none
CC(C)c1ccc(CC(=O)N2CCC2(C)C(=O)Nc2ccc3c(c2)OCCO3)cc1 (centres undefined)	TWEAK-Fn14 inh 51.2
Clc1ccc(C2=NNC(=NCc3ccc4c(c3)OCO4)SC2)cc1	none
CCC(NC(=O)Nc1nnc(C(F)(F)F)s1)(C(F)(F)F)C(F)(F)F	KKLEB tox -51, CF NFkB inh 58, TROY NFkB inh 64
Cc1nc(NC(=O)c2ccccc2)sc1-c1csc(Nc2ccc(C(=O)O)cc2)n1	CF NFkB inh 66.1
O=C(Nc1cc(Sc2ccccn2)cc([N+](=O)[O-])c1)c1cccc(Cl)c1	TWEAK-Fn14 inh 78
COc1cc(C2CC(=O)Nc3ccccc3S2)cc(OC)c1OC (centres undefined)	Peg3 prom inh 51
Cc1nn(C)cc1C(=O)Nc1ccc2c(c1)OCCO2	TWEAK-Fn14 inh 66
CCOC(=O)C1=C(C)N=c2s/c(=C\c3ccc(O)c([N+](=O)[O-])c3)c(=O)n2C1c1ccccc1OC (centres undefined)	Peg3 prom inh 53.3
Cc1nn(-c2ccccc2)c(C)c1NC(=O)COC(=O)c1ccccc1OC(F)F	TROY NFkB inh 51
O=c1oc2ccc(C#CC3(O)CCCCC3)cc2cc1-n1cc(-c2ccccn2)nn1	TWEAK-Fn14 inh 58
CC[C@@H](C)[C@H](C(CC(=O)N1CCCC1[C@@H](OC)[C@H](C)C(=O)N[C@H](Cc1ccccc1)c1nccs1)OC)N(C)C(=O)[C@H](NC(=O)[C@@H](C(C)C)N(C)C)C(C)C (some centres undefined)	CF NFkB inh 62
N#CC1=C(N)NC(SCc2ccc(Br)cc2)=C(C#N)C12CCCCC2	TROY NFkB inh 54.0
c1cc2c(cc1Nc1nc(-c3ccc4c(c3)OCO4)cs1)OCCO2	TWEAK-Fn14 inh 56
O=S(=O)(c1ccccc1)N1CCN(S(=O)(=O)c2ccc(F)cc2)CC1	none
CS(=O)(=O)c1ccc(Nc2nc(C(N)COCc3ccccc3)cs2)cc1 (centres undefined)	none
CC1(C)Cc2c(sc(NC(=O)c3ccc4ncsc4c3)c2C(N)=O)C(C)(C)N1	none
Cc1ccc(NC(=O)CSc2nc3ccc(Nc4nc(N5CCOCC5)nc(N5CCOCC5)n4)cc3s2)cc1	none
O=C(COC(=O)/C=C/c1cccc(F)c1)NC1CCCCCC1	none
CCCCn1c(NC(C)=O)c(C#N)c2nc3ccccc3nc21	none
Cc1cc([N+](=O)[O-])ccc1-c1ccc(/C=N/NC(=O)c2ccc(Br)o2)o1	Peg3 prom inh 110.5
CC(O)CNc1nc2sc3c(c2c(=O)n1CCc1ccccc1)CCCCC3 (centres undefined)	none
COC(=O)c1ccc(NCc2cc(O)ccc2O)cc1O	TWEAK-Fn14 inh 83
CC(C)(C)c1nnc(NC(=O)c2ccc3c(c2)OCO3)s1	none
COC(=O)c1cccc(NC(=O)Cc2ccccc2[N+](=O)[O-])c1C	none
CCOc1ccc(Br)cc1C1C(C(=O)OC)=C(N)Oc2cc(N(C)C)ccc21 (centres undefined)	TWEAK-Fn14 inh 52.8
COc1ccc(OC)c(NC(=O)Nc2ccc(O)c3ccccc23)c1	TWEAK-Fn14 inh 90
CCCC(C)c1nnc(NC(=O)CCS(=O)(=O)c2ccccc2)s1 (centres undefined)	TWEAK-Fn14 inh 57
CCc1ccc(NC(=O)CCn2c(=O)oc3ccccc32)cc1	none
CC1CN(C(=O)COC(=O)c2cc(=O)[nH]c3ccccc23)CC(C)O1 (centres undefined)	none
COc1ccc(/C=C/c2nc(N)nc(-c3ccccc3O)n2)cc1OC	TWEAK-Fn14 inh 55
CCCCCC(=O)NN=C1CCN(Cc2ccccc2)CC1	TWEAK-Fn14 inh 94.1
CCC(=O)N1CCc2cc(S(=O)(=O)NCCC(=O)Nc3ccccc3C)ccc21	none
CC(C)CC(NC(N)=O)C(=O)Nc1ccc2c(c1)OCO2 (centres undefined)	none

Compound activity from PubChem BioAssay.
